Drawing on PubChem BioAssay (NCATS), this text covers Potency and outcome for 36 compounds.

A short description of experiment [1]: qHTS to identify inhibitors of the type 1 interferon - major histocompatibility complex class I in skeletal muscle: primary screen against the NCATS LOPAC collection (AID 1347405).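 Further: lytic HiBiT luminescence reporting HLA-B protein level.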 Further: potency means the concentration at half of the fitted maximal effect. The procedure, abridged: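 Immortalized human C25cl48 myoblasts with HiBiT knocked into endogenous HLA-B*08:01 were stimulated with 4.0 ng/ml IFN-beta and given compounds in a 7-point, 1:4.3 titration from 46 uM final; after 24 hrs, lytic HiBiT luminescence was read.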

A short description of experiment [2]: qHTS for inhibitors of adenylyl cyclases using a fission yeast platform: a pilot screen against the NCATS LOPAC library (AID 1347410). The essentials:
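Growth medium went into the plates first, then compounds were pinned (final up to 57 µM), then CHP2027 yeast were added. Plates were incubated overnight (18 h) at 30C in the dark, and GFP was measured by laser scanning cytometry.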

Experiment [3] can be described thus: Validation qHTS assay for inhibitors of Activation Induced Cytidine Deaminase (AID): UDG Counterscreen signal (AID 1347427). Further: potency means the concentration at half of the fitted maximal effect. The essentials: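 Counterscreen read of UDG activity (2 U/mL, 4/3x) in the FRET deamination format with AID (1 uM, 4/3x), DJC20/DJC23 substrates (250 nM, 4x), 4 h at room temperature. NaOH stop, fluorescence at 560 ex/665 em.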
Experiment [4] has as its target Single-stranded DNA cytosine deaminase (Homo sapiens) (UniProt Q9GZX7). Kind of experiment: Validation qHTS assay for inhibitors of Activation Induced Cytidine Deaminase (AID): AID signal (AID 1347429). The essentials: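 AID and UDG were combined and compounds added at final up to 114 uM, then DJC20/DJC23 FRET substrate was added for 4 hr at room temperature. NaOH was then added for 30 min before fluorescence was read at 540/590 nm.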

The nature of experiment [5]: qHTS to identify inhibitors of the type 1 interferon - major histocompatibility complex class I in skeletal muscle: primary screen against the NCATS Pharmaceutical Collection (AID 1347407).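 Further: luminescence of HiBiT knocked into endogenous HLA-B as interferon-induced MHC class I level.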 The essentials:
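Cells were seeded with 4 ng/ml IFN-beta, incubated 1 h, then dosed with compounds over eight 1:5 steps up to 46 uM final. After 24 h at 37 C, HiBiT lytic reagent was added and luminescence read after 10 min lysis in the dark.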

The target of experiment [6] is Protein phosphatase 1D (Homo sapiens) (UniProt O15297). Kind of experiment: RapidFire Mass Spectrometry qHTS Assay for Modulators of WT P53-Induced Phosphatase 1 (WIP1) (AID 1347424).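 Further: amount of dephosphorylated VEPPL-S-QETFS peptide product formed by WIP1.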 Further: potency means the concentration at half of the fitted maximal effect. The procedure, abridged: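 10 nM WIP1 + cpd, 1 h RT; + 2 uM VEPPL-pS-QETFS, 5 min RT; stop 0.5% formic acid; labelled product standard 1 uM; RapidFire MS. Buffer 50 mM Tris pH 7.5, 30 mM MgCl2, 1 mM TCEP.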

The target is the same in experiment [7]. Nature of the experiment: Rhodamine-PBP qHTS Assay for Modulators of WT P53-Induced Phosphatase 1 (WIP1) (AID 1347425). The procedure, abridged:
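Steps: enzyme with Rh-PBP sensor and compounds, room-temperature incubation of 1 hr, baseline read, addition of VEPPL-pS-QETFS (10 uM final), kinetic fluorescence reads at 525/598 nm. Activity equals final minus baseline signal.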

Unmarked numbers belong to inactive results. Records with an inconclusive call do not appear. Entries that show only a call come without a potency. The source made the active and inactive calls. The call rests on the fitted dose curve; in most records, active means well fitted curve in the direction sought with a large enough effect; inconclusive means small, poorly fitted or top-dose-only effect, or another doubt; inactive means no such curve, though single readings can be large; an effect the other way counts as inactive or inconclusive.

Single-stranded DNA cytosine deaminase (Homo sapiens), sequence (Q9GZX7 whole entry, looked up): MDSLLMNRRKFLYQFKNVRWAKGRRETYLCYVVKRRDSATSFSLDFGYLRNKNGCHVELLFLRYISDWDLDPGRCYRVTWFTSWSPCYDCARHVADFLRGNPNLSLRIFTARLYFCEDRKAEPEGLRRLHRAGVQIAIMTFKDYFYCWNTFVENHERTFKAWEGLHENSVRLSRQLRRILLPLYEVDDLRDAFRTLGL
Protein phosphatase 1D (Homo sapiens), sequence (O15297 whole entry, looked up): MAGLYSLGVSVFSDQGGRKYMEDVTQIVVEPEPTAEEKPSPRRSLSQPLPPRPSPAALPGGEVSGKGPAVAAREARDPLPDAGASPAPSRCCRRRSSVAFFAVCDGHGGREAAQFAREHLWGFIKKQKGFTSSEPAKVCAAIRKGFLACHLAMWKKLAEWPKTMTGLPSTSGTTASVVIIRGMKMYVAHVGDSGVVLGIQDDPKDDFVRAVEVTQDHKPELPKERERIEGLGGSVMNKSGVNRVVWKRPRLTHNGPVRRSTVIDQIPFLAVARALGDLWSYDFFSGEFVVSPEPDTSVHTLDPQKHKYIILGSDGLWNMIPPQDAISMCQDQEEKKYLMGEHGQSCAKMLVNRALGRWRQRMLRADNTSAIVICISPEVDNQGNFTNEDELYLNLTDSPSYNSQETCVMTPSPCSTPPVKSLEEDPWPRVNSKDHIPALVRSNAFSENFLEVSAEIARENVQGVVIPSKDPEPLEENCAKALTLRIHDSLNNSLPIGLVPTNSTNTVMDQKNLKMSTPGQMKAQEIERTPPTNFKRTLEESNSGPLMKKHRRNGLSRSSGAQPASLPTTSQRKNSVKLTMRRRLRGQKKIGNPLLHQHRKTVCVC

Regarding `NC(N)=NOCC[C@H](N)C(=O)O`, the Potency entry in experiment [1], in experiment [3] and in experiment [4] was “inactive” throughout. Moreover, in experiment [2], the compound was classed as inactive.

As for `Cc1cc([C@@H]2CCCN2C)on1`, the Potency result in experiment [1], in experiment [3] and in experiment [4] was “inactive” throughout. In addition, the result in experiment [2] was inactive.

With `CCOC(=O)c1ncn2c1[C@@H]1CCCN1C(=O)c1cc(OC)ccc1-2`, the Potency result in experiment [1], in experiment [3] and in experiment [4] was “inactive” in each case. Further, in experiment [2], the compound was called inactive.

`COc1ccc2c(c1)C13CCCCC1C(C2)N(C)CC3` (stereo unspecified): the Potency result in experiment [1], in experiment [3] and in experiment [4] was “inactive” in each case. Also, the compound was called inactive in experiment [2].

As for `CN1CC[C@@]2(C)c3cc(OC(=O)Nc4ccccc4)ccc3N(C)[C@@H]12`, the Potency entry in experiment [1], in experiment [3] and in experiment [4] was “inactive” each time. Also, in experiment [2], the call was inactive.

For `C[C@H](N)CN1CCc2ccc(Br)cc21`, the Potency result in experiment [1], in experiment [3] and in experiment [4] was “inactive” in each case. For the same compound, the outcome in experiment [2] was inactive.

Turning to `C[C@H](N)Cc1cccc(C(F)(F)F)c1`, the Potency entry in experiment [1], in experiment [3] and in experiment [4] was “inactive” each time. Moreover, the compound was called inactive in experiment [2].

For the compound `CC1(C(=O)O)C2CCC(O2)C1(C)C(=O)O` (stereo unspecified), the Potency in experiment [1] was 12.6 µM (active). In experiment [2], the compound was classed as inactive. For the same compound, the Potency result in experiment [3] and in experiment [4] was “inactive” each time.

In the case of `NCCCP(=O)(O)O`, the Potency entry in experiment [1], in experiment [3] and in experiment [4] was “inactive” throughout. Further, the compound was classed as inactive in experiment [2].

Regarding `C[N+]1(C)CCc2cc3c(cc2[C@H]1[C@@H]1OC(=O)c2c1ccc1c2OCO1)OCO3`, the Potency result in experiment [1], in experiment [3] and in experiment [4] was “inactive” in each case. The outcome in experiment [2] was inactive.

For `c1ccc2c(N3CCNCC3)cccc2c1`, the Potency entry in experiment [1], in experiment [3] and in experiment [4] was “inactive” each time. In experiment [2], the compound was classed as inactive.

For the compound `c1ccc2c(c1)[I+]c1ccccc1-2`, the Potency in experiment [1] is 8.91 µM (active). Also, the Potency result in experiment [4] was “inactive”.

With `C[CH2][Hg][S]c1ccccc1C(=O)O`, the outcome in experiment [5] was inactive. Also, in experiment [6], the Potency was 35.5 µM (active).

On to `CCn1cnc2c(Nc3cccc(Cl)c3)nc(N[C@@H]3CCCC[C@@H]3N)nc21`, for which the Potency in experiment [1] is 2.51 µM (active). The compound was called inactive in experiment [2]. Further, the Potency result in experiment [3] and in experiment [4] was “inactive” each time.

For the compound `NC(=O)c1cc(N2CC2)c([N+](=O)[O-])cc1[N+](=O)[O-]`, the Potency entry in experiment [1], in experiment [3] and in experiment [4] was “inactive” each time. In experiment [2], the compound was called inactive.

Turning to `N#CCCN`, the Potency result in experiment [1], in experiment [3] and in experiment [4] was “inactive” each time. Moreover, the call in experiment [2] was inactive.

As for `CN1CCC(c2c[nH]c3ccc(O)cc23)CC1`, the Potency entry in experiment [1], in experiment [3] and in experiment [4] was “inactive” each time. Further, the compound was called inactive in experiment [2].

Regarding `O=[N+]([O-])c1cc(O)c(O)c([N+](=O)[O-])c1`, in experiment [2], the compound was called inactive. Also, the Potency result in experiment [3] and in experiment [4] was “inactive” each time.

With `CCCSP(=O)(OCC)SCCC`, the compound was classed as inactive in experiment [5] and in experiment [7]. For the same compound, the Potency result in experiment [6] was “inactive”.

Turning to `O=C1CC[C@@]2(O)C3Cc4ccc(O)c5c4C2(CCN3CC2CC2)[C@H]1O5` (stereo partly specified), the compound was classed as inactive in experiment [2].

For `C[N+](C)(C)CCOC(=O)CBr`, the Potency entry in experiment [1], in experiment [3] and in experiment [4] was “inactive” throughout. Also, the compound was classed as inactive in experiment [2].

With `C[N+](C)(C)CC#CCN1CCCC1=O`, the Potency entry in experiment [1], in experiment [3] and in experiment [4] was “inactive” throughout. For the same compound, in experiment [2], the result was inactive.

For `NCC(O)c1cc(O)c(O)cc1F` (stereo unspecified), the Potency result in experiment [1], in experiment [3] and in experiment [4] was “inactive” in each case. In addition, in experiment [2], the result was inactive.

For `O=[N+]([O-])/C=C/c1ccc2c(c1)OCO2`, in experiment [1], the Potency was 7.08 µM (active). In addition, the compound was classed as inactive in experiment [2]. Also, the Potency result in experiment [3] and in experiment [4] was “inactive” throughout.

For `COc1ccc(CNC(=O)/C=C/c2ccc3[nH]cc(CCN(C)C)c3c2)cc1`, the Potency result in experiment [1], in experiment [3] and in experiment [4] was “inactive” each time. The outcome in experiment [2] was inactive.

On to `CN1CCc2cc(O)cc3c2[C@H]1Cc1ccc(O)c(O)c1-3`, for which the result in experiment [2] was inactive. The Potency entry in experiment [3] and in experiment [4] was “inactive” each time.

For the compound `O=C1C=CC(=O)C=C1`, the Potency entry in experiment [1], in experiment [3] and in experiment [4] was “inactive” in each case. Moreover, the result in experiment [2] was inactive.

For `CC(N)c1cccc(Cl)c1Cl` (stereo unspecified), the Potency entry in experiment [1], in experiment [3] and in experiment [4] was “inactive” in each case. The compound was called inactive in experiment [2].

Consider `OC1CCCCC1N1CCC(c2ccccc2)CC1` (stereo unspecified), for which the Potency result in experiment [1], in experiment [3] and in experiment [4] was “inactive” in each case. Further, the call in experiment [2] was inactive.

As to `C=CCN1C[C@@H](C)N([C@H](c2ccc(C(=O)N(CC)CC)cc2)c2cccc(OC)c2)C[C@@H]1C`, the Potency entry in experiment [1], in experiment [3] and in experiment [4] was “inactive” in each case. Further, the result in experiment [2] was inactive.

On to `N[C@@H](Cn1oc(=O)[nH]c1=O)C(=O)O`, for which the Potency result in experiment [1], in experiment [3] and in experiment [4] was “inactive” each time. In addition, the call in experiment [2] was inactive.

With `CN(N=O)c1cc(O)ccc1O`, the outcome in experiment [2] was inactive. Moreover, the Potency entry in experiment [3] and in experiment [4] was “inactive” in each case.

Consider `C[N+]1(C)CCN(c2ccccc2)CC1`, for which the Potency result in experiment [1], in experiment [3] and in experiment [4] was “inactive” in each case. In experiment [2], the result was inactive.

For `c1ccc2cc(CC3=NCCN3)ccc2c1`, the Potency entry in experiment [1], in experiment [3] and in experiment [4] was “inactive” throughout. For the same compound, the call in experiment [2] was inactive.

As to `C[C@]12Cc3cn4c(nc3C=C1CCC1C2CC[C@@]2(C)[C@H]1CC[C@@]2(O)C#N)nc1ccccc14` (stereo partly specified), the result in experiment [2] was inactive. For the same compound, the Potency result in experiment [3] and in experiment [4] was “inactive” each time.

Consider `CC(C)(C)c1cc(C=C(C#N)C#N)cc(C(C)(C)C)c1O`, for which, in experiment [2], the outcome was inactive. In addition, the Potency in experiment [3] is 70.8 µM (active). Besides, the Potency result in experiment [4] was “inactive”.
